Source: PubChem BioAssay (NCATS)
Records with an inconclusive call do not appear. Active and inactive are the calls of the source. Calls follow the shape of the dose curve; as a rule, active = well fitted inhibition curve with a large enough effect; inconclusive = small, poorly fitted or top-dose-only effect; inactive = flat fitted curve, though single readings scatter. Peptide text beside a SMILES is read from it.

system: GB4; assay: qHTS profiling for inhibitors of Plasmodium falciparum proliferation (AID 504749); also: nearly all actives have a fitted effect of over 60% in size;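 as to activity, negative = inhibition: 0% = DMSO vehicle and full inhibition = artemisinin control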; conditions: P. falciparum in erythrocytes, SYBR Green DNA, 72 h; series mostly up to 12.8 µM; activity, negative = inhibition: at the top concentration
Outline: (§1)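 In a 72 h erythrocytic culture (37 C, humidified, 5% CO2) at 2.5% hematocrit and 0.3% starting parasitemia, compounds were tested; SYBR Green I in detergent lysis buffer stained parasite DNA overnight.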
Potency is read from the fitted curve at half-maximal effect.

activity, negative = inhibition, inactive:
CN(C)CCCOC1C(C(O)CO)OC2OC(C)(C)O[C@@H]21 (some centres undefined) -7.52% [at 28.7 µM]
CCC(C)C(=O)OC1CCC=C2C=CC(C)C(CCC3CC(O)CC(=O)O3)[C@@H]21 (some centres undefined) -3.01% [at 28.7 µM]
CC(=O)OC1CCC2C3CCc4cc(O)ccc4C3CCC12C (centres undefined) -19.5% [at 28.7 µM]
CC[C@@]12CCCN3CCc4c(n(c5ccccc45)[C@](O)(C(=O)OC)C1)C32 (some centres undefined) -20.8% [at 28.7 µM]
CN1CC(=O)N=C1N -3.01% [at 28.7 µM]
OCC1OC([S-])[C@H](O)C(O)C1O.[Au+] (some centres undefined) -14.2% [at 28.7 µM]
CC(C)C1CCC(C(=O)NC(Cc2ccccc2)C(=O)O)CC1 (centres undefined) 2.78% [at 28.7 µM]
CCC(CCC(C)C1CCC2C3CC=C4CC(O)CC[C@@]4(C)C3CC[C@@]12C)C(C)C (some centres undefined) -4.57% [at 28.7 µM]
C[C@]12CCC(=O)C=C1CCC1C2C(=O)C[C@]2(C)C1CC[C@]2(O)C(=O)CO (some centres undefined) -1.78% [at 28.7 µM]
OCC1O[C@H](OC2C(CO)O[C@@](O)(CO)C2O)C(O)C(O)C1O (some centres undefined) -7.12% [at 28.7 µM]
CC1(C)OC2CO[C@]3(COS(N)(=O)=O)OC(C)(C)OC3C2O1 (some centres undefined) -0.373% [at 28.7 µM]
CC1(C)OC2CC(=O)OC[C@@]23C1CC(=O)[C@]1(C)C3CC[C@@]2(C)C(c3ccoc3)OC(=O)C3O[C@@]321 (some centres undefined) -2.15% [at 28.7 µM]
COC(=O)C(Cc1ccccc1)NC(=O)C(N)CC(=O)O (stereo not drawn) (H-Asp-Phe-OMe; configuration not given here) -0.572% [at 28.7 µM]
C[C@]12C=CC(=O)C=C1CCC1C2C(O)C[C@]2(C)C1CC[C@]2(O)C(=O)CO (some centres undefined) -5.3% [at 28.7 µM]
CC1(C)S[C@H]2C(NC(=O)[C@@H](N)c3ccc(O)cc3)C(=O)N2[C@@H]1C(=O)O (some centres undefined) 0.699% [at 28.7 µM]
CC(C)=CCC[C@](C)(O)C1CC=C(C)CC1 (some centres undefined) -8.4% [at 28.7 µM]
C[C@]1(c2ccccc2)OC(C(=O)O)=CC1=O 0.372% [at 28.7 µM]
CC(=O)N[C@H](CC(C)C)C(=O)O -4.84% [at 28.7 µM]
COc1ccc2cc(C(C)CO)ccc2c1 (centres undefined) -17% [at 28.7 µM]
CC1CCC(C(C)C)C(=O)C1 (centres undefined) -9.65% [at 28.7 µM]
CNC1CC(N)[C@H](O)[C@@H](O[C@@H]2OC(CO)C3OC4(OC(C(N)CO)C(O)C(O)C4O)O[C@@H]3[C@H]2O)C1O (some centres undefined) 0.229% [at 28.7 µM]
CCCC(=O)O[C@]1(C(=O)CO)CCC2[C@@H]3CCC4=CC(=O)CC[C@]4(C)C3C(O)C[C@]21C (some centres undefined) -8.07% [at 28.7 µM]
CC(=O)[C@]1(O)CCC2C3C=C(Cl)C4=CC(=O)C5CC5[C@@]4(C)C3CC[C@]21C (some centres undefined) -8.17% [at 28.7 µM]
C/C1=C2N=C(/C=C3N=C(/C(C)=C4\[N-]C(C)(C5N=C1C(C)(CCC(=O)NCC(C)OP(=O)([O-])O[C@H]1C(O)C(n6cnc7cc(C)c(C)cc76)O[C@@H]1CO)C5CC(N)=O)C(C)(CC(N)=O)C4CCC(N)=O)C(C)(CC(N)=O)C\3CCC(N)=O)C(C)(C)C/2CCC(N)=O.[CH2-]C1OC(n2cnc3c(N)ncnc32)C(O)C1O.[Co] (some centres undefined) -14.7% [at 28.7 µM]
O=C1OC(CO)C(O)C(O)C1O (centres undefined) -0.553% [at 28.7 µM]
CNC1C(OC2C(O[C@@H]3C(O)C(O)[C@@H](N=C(N)N)C(O)C3N=C(N)N)OC(C)[C@@]2(O)CO)OC(CO)C(O)C1O (some centres undefined) -1.95% [at 28.7 µM]
Nc1nc2ncc(CNc3ccc(C(=O)NC(CCC(=O)O)C(=O)O)cc3)nc2c(=O)[nH]1 (centres undefined) -2.22% [at 28.7 µM]

Potency, active:
NC(C(=O)O)[C@@H]1CC(Cl)=NO1 (some centres undefined) 1.2 µM
COC1C=CO[C@@]2(C)Oc3c(C)c(O)c4c(O)c(c5c(nc6cc(C)ccn65)c4c3C2=O)NC(=O)/C(C)=C\C=CC(C)C(O)[C@@H](C)C(O)C(C)[C@@H](OC(C)=O)C1C (some centres undefined) 3.79 µM
COC1C=CO[C@@]2(C)Oc3c(C)c(O)c4c(O)c(c(C=NN5CCN(C)CC5)c(O)c4c3C2=O)NC(=O)/C(C)=C\C=CC(C)C(O)[C@@H](C)C(O)C(C)[C@H](OC(C)=O)C1C (some centres undefined) 0.953 µM
COc1cc(C2c3cc4c(cc3C(O[C@@H]3OC5COC(c6cccs6)OC5C(O)C3O)C3COC(=O)C23)OCO4)cc(OC)c1O (some centres undefined) 2.39 µM

system: HB3; assay: as above; conditions: P. falciparum in erythrocytes, SYBR Green DNA, 72 h; series mostly up to 12.8 µM; activity, negative = inhibition: at the top concentration
Outline: as §1

activity, negative = inhibition, inactive:
CN(C)CCCOC1C(C(O)CO)OC2OC(C)(C)O[C@@H]21 (some centres undefined) -3.7% [at 28.7 µM]
CCC(C)C(=O)OC1CCC=C2C=CC(C)C(CCC3CC(O)CC(=O)O3)[C@@H]21 (some centres undefined) 1.65% [at 28.7 µM]
CC(=O)OC1CCC2C3CCc4cc(O)ccc4C3CCC12C (centres undefined) -2.84% [at 28.7 µM]
CC[C@@]12CCCN3CCc4c(n(c5ccccc45)[C@](O)(C(=O)OC)C1)C32 (some centres undefined) -12.4% [at 28.7 µM]
CN1CC(=O)N=C1N 0.676% [at 28.7 µM]
OCC1OC([S-])[C@H](O)C(O)C1O.[Au+] (some centres undefined) -18% [at 28.7 µM]
CC(C)C1CCC(C(=O)NC(Cc2ccccc2)C(=O)O)CC1 (centres undefined) 0.796% [at 28.7 µM]
CCC(CCC(C)C1CCC2C3CC=C4CC(O)CC[C@@]4(C)C3CC[C@@]12C)C(C)C (some centres undefined) 2.23% [at 28.7 µM]
C[C@]12CCC(=O)C=C1CCC1C2C(=O)C[C@]2(C)C1CC[C@]2(O)C(=O)CO (some centres undefined) -8.81% [at 28.7 µM]
OCC1O[C@H](OC2C(CO)O[C@@](O)(CO)C2O)C(O)C(O)C1O (some centres undefined) -1.83% [at 28.7 µM]
CC1(C)OC2CO[C@]3(COS(N)(=O)=O)OC(C)(C)OC3C2O1 (some centres undefined) -2.36% [at 28.7 µM]
CC1(C)OC2CC(=O)OC[C@@]23C1CC(=O)[C@]1(C)C3CC[C@@]2(C)C(c3ccoc3)OC(=O)C3O[C@@]321 (some centres undefined) 2.87% [at 28.7 µM]
CCOC(=O)C1=CC(OC(CC)CC)C(NC(C)=O)C(N)C1 (centres undefined) -8.72% [at 28.7 µM]
COC(=O)C(Cc1ccccc1)NC(=O)C(N)CC(=O)O (stereo not drawn) (H-Asp-Phe-OMe; configuration not given here) -1.03% [at 28.7 µM]
C[C@]12C=CC(=O)C=C1CCC1C2C(O)C[C@]2(C)C1CC[C@]2(O)C(=O)CO (some centres undefined) 2.82% [at 28.7 µM]
CC1(C)S[C@H]2C(NC(=O)[C@@H](N)c3ccc(O)cc3)C(=O)N2[C@@H]1C(=O)O (some centres undefined) 6.54% [at 28.7 µM]
CC(C)=CCC[C@](C)(O)C1CC=C(C)CC1 (some centres undefined) -0.748% [at 28.7 µM]
C[C@]1(c2ccccc2)OC(C(=O)O)=CC1=O 0.845% [at 28.7 µM]
CC(=O)N[C@H](CC(C)C)C(=O)O 2.43% [at 28.7 µM]
COc1ccc2cc(C(C)CO)ccc2c1 (centres undefined) 2.57% [at 28.7 µM]
CC1CCC(C(C)C)C(=O)C1 (centres undefined) 3.56% [at 28.7 µM]
CNC1CC(N)[C@H](O)[C@@H](O[C@@H]2OC(CO)C3OC4(OC(C(N)CO)C(O)C(O)C4O)O[C@@H]3[C@H]2O)C1O (some centres undefined) 7.54% [at 28.7 µM]
CCCC(=O)O[C@]1(C(=O)CO)CCC2[C@@H]3CCC4=CC(=O)CC[C@]4(C)C3C(O)C[C@]21C (some centres undefined) 12% [at 28.7 µM]
CC(=O)[C@]1(O)CCC2C3C=C(Cl)C4=CC(=O)C5CC5[C@@]4(C)C3CC[C@]21C (some centres undefined) 1.41% [at 28.7 µM]
C/C1=C2N=C(/C=C3N=C(/C(C)=C4\[N-]C(C)(C5N=C1C(C)(CCC(=O)NCC(C)OP(=O)([O-])O[C@H]1C(O)C(n6cnc7cc(C)c(C)cc76)O[C@@H]1CO)C5CC(N)=O)C(C)(CC(N)=O)C4CCC(N)=O)C(C)(CC(N)=O)C\3CCC(N)=O)C(C)(C)C/2CCC(N)=O.[CH2-]C1OC(n2cnc3c(N)ncnc32)C(O)C1O.[Co] (some centres undefined) -24.5% [at 28.7 µM]
O=C1OC(CO)C(O)C(O)C1O (centres undefined) 6.84% [at 28.7 µM]
CNC1C(OC2C(O[C@@H]3C(O)C(O)[C@@H](N=C(N)N)C(O)C3N=C(N)N)OC(C)[C@@]2(O)CO)OC(CO)C(O)C1O (some centres undefined) -4.14% [at 28.7 µM]
Nc1nc2ncc(CNc3ccc(C(=O)NC(CCC(=O)O)C(=O)O)cc3)nc2c(=O)[nH]1 (centres undefined) -0.638% [at 28.7 µM]

Potency, active:
NC(C(=O)O)[C@@H]1CC(Cl)=NO1 (some centres undefined) 1.78 µM
COC1C=CO[C@@]2(C)Oc3c(C)c(O)c4c(O)c(c5c(nc6cc(C)ccn65)c4c3C2=O)NC(=O)/C(C)=C\C=CC(C)C(O)[C@@H](C)C(O)C(C)[C@@H](OC(C)=O)C1C (some centres undefined) 11.2 µM
CO[C@]12C(COC(N)=O)C3=C(C(=O)C(C)=C(N)C3=O)N1CC1NC12 (some centres undefined) 1 µM
COC1C=CO[C@@]2(C)Oc3c(C)c(O)c4c(O)c(c(C=NN5CCN(C)CC5)c(O)c4c3C2=O)NC(=O)/C(C)=C\C=CC(C)C(O)[C@@H](C)C(O)C(C)[C@H](OC(C)=O)C1C (some centres undefined) 0.447 µM
COc1cc(C2c3cc4c(cc3C(O[C@@H]3OC5COC(c6cccs6)OC5C(O)C3O)C3COC(=O)C23)OCO4)cc(OC)c1O (some centres undefined) 3.16 µM
